The values that follow come from PubChem BioAssay (NCATS).

Records with an inconclusive call do not appear. Unmarked numbers belong to inactive results. Activity calls are given as the source filed them. The call rests on the fitted dose curve; in most records, active means well fitted inhibition curve with a large enough effect; inconclusive means small, poorly fitted or top-dose-only effect; inactive means flat fitted curve, though single readings scatter.
On the % scale 0 is the no-effect control and ±100 the full control effect; potency means the concentration at half of the fitted maximal effect.

For this assay, the system named is HEK293. As to the kind of experiment: Cytotoxic Profiling of Annotated Libraries Using Quantitative High-Throughput Screening (AID 1296008). Further: nearly all actives have a fitted effect of over 60% in size. Conditions: Five cell lines viability, CellTiter-Glo ATP luminescence, 48-72 h; max response: stronger effect = lower value. Summed up:
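Compounds were pin-transferred onto cells and incubated 48 or 72 hr at 37 degree Celsius, 95% humidity. CellTiter-Glo was added, plates sat 10 min at room temperature, then ATP-coupled luminescence was imaged as the viability read-out.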
In general terms: In ATP-based viability assays light output follows the ATP content of the culture.
With `CN1CCN(C(=O)c2ccc3cc(CCNc4ncnc5ccc(C#N)cc45)ccc3c2)CC1`, the Potency was 2910 nM (active).
Regarding `C[C@H](NC(c1cccc2[nH]c(=O)c(=O)[nH]c12)P(=O)(O)O)c1ccc(Br)cc1` (stereo partly drawn), the max response is 1.8%.
The same measure, in the same setting: with `C/C(=C\CCC(C)CCO)C(=O)O[C@@H]1[C@@H](O)[C@H](OC2OC=C(C(=O)O)C3CCC(C)(O)C23)O[C@H](CO)[C@H]1O` (stereo partly drawn) the figure was 0.262%.
As to `CNC(=O)c1ccccc1Nc1nc(Nc2ccc3c(c2OC)CCCC(N2CCN(CCO)CC2)C3)ncc1Cl` (stereo not drawn), the Potency was 5170 nM (active).
As for `NC(=O)[C@H](O[C@@H]1O[C@H](CO)[C@@H](O)[C@H](O)[C@H]1O)c1ccccc1`, the max response was -3.01%.
Same read-out and setting: with `C=C1[C@H](OC(C)=O)[C@H]2[C@@H](OC(C)=O)[C@](C)(OC(C)=O)C[C@]2(OC(C)=O)C(=O)[C@H](C)/C=C/C(C)(C)C(=O)[C@H](OC(=O)C(C)C)[C@H]1OC(C)=O` the figure was 1.22%.
`CC1=CC2C(CC1OC1OC(CO)C(O)C(O)C1O)C(C)CC(=O)C2C(C)C` (stereo not drawn): the max response is -0.187%.
The same measure, in the same setting: in the case of `CC#CC(=O)N1CCC[C@H]1c1nc(-c2ccc(C(=O)Nc3ccccn3)cc2)c2c(N)nccn12` it was -0.695%; in that of `CC(C)c1nnc(-c2ccc(-c3ccccc3)nc2)n1-c1cccc2nonc12`, 3.01%; in that of `CC(C)(C)c1ccc(S(=O)(=O)Nc2ccc(Cl)cc2C(=O)c2cc[n+]([O-])cc2)cc1`, -2.23%.
The same measure, in the same setting: in the case of `CC(C)C1=CC2C(CC[C@]2(C)O)[C@](C)(O)CC1` (stereo partly drawn) it was -1.9%.
On to `C=CC1C(OC2OC(CO)C(O)C(O)C2O)OC=C2C(=O)N3C(C(=O)O)Cc4c([nH]c5ccccc45)C3CC21` (stereo not drawn), for which the max response was 0.732%.
As to `CC1(C)CC[C@]2(C(=O)O[C@@H]3O[C@H](CO)[C@@H](O)[C@H](O)[C@H]3O)CC[C@]3(C)C(=CCC4[C@@]5(C)CC[C@H](O[C@@H]6O[C@H](C(=O)O)[C@@H](O)[C@H](O[C@@H]7O[C@H](CO)[C@H](O)[C@H](O)[C@H]7O)[C@H]6O)C(C)(C)C5CC[C@]43C)C2C1` (stereo partly drawn), the max response was 1.5%.
For `O=C(/C=C/c1ccc(O)cc1)OC1[C@H](O)CC(O)(C(=O)O)C[C@H]1O` (stereo partly drawn), the max response is -1.83%.
Regarding `O=C1Nc2ccccc2C(O)(c2ccccc2)C1O` (stereo not drawn), the max response was -7.58%.
In the case of `COc1cc(/C=C/C=O)cc(OC)c1O[C@@H]1O[C@H](CO)[C@@H](O)[C@H](O)[C@H]1O`, the max response is -3.11%.
On the same count and under the same terms, with `C=C1C[C@]23C[C@H]1CC[C@H]2[C@@]12CC[C@H](O)[C@@](C)(C(=O)O1)[C@H]2[C@@H]3C(=O)O` the figure was -4.65%.
With `Cc1[nH]nc(C(F)(F)F)c1Cc1sc2c(c1C(=O)N1C[C@](C)(O)CO1)c(=O)n(C)c(=O)n2C(C)C`, the Potency is 51.7 nM (active).
For `CC1COC(Nc2ccc3ncnc(Nc4ccc(OCc5nccs5)c(Cl)c4)c3c2)=N1` (stereo not drawn), the Potency is 11600 nM (active).
Take `C=C1CC[C@H]2[C@@](C)(CCC(O)[C@@]2(C)CO)[C@@H]1CCC1=CCOC1=O` (stereo partly drawn): the max response was 3.62%.
Take `O=C(OC[C@@]1(O)CO[C@@H](O[C@H]2[C@H](Oc3ccc(O)cc3)O[C@H](CO)[C@@H](O)[C@@H]2O)[C@@H]1O)c1ccc(O)cc1`: the max response is -7.32%.
Regarding `CC(=O)OC[C@H]1O[C@H](O[C@]2(CO)O[C@H](CO)[C@@H](OC(=O)/C=C/c3ccccc3)[C@@H]2O)[C@H](O)[C@@H](O)[C@@H]1O`, the max response is 2.62%.
As to `C/C1=C\C[C@]2(C)C(=O)C(O)=C([C@H](C)CO)[C@H]2C/C=C(\C)[C@@H](O)CC/C(C)=C/CC1`, the max response is 2.1%.
As for `CC(C)C(=O)OC[C@H]1O[C@H](O[C@H]2O[C@H](CO)[C@@H](O)[C@H](O)[C@H]2O)[C@H](O)[C@@H](O)[C@@H]1O`, the max response was 3.34%.
As for `Cc1cc(Cl)ccc1COc1ccnn1-c1cc(C(=O)O)ccn1`, the max response was -13.3%.
Same read-out and setting: in the case of `CC(C)c1ccc2c(c1)C(=O)CC1[C@@](C)(C(=O)O)CCC[C@]21C` (stereo partly drawn) it was 3.51%; in that of `CC(CO)C1CCC2(C)CC3C(CO)CC(O)C3C(C)(O)C/C=C/12` (stereo not drawn), -10.5%.
For `CC(C)NCC(C(=O)N1CCN(c2ncnc3c2C(C)CC3O)CC1)c1ccc(Cl)cc1` (stereo not drawn), the Potency is 580 nM (active).
As for `COc1c/c(=C2\C=c3ccccc3=N2)[nH]/c1=C\c1[nH]c(C)cc1C`, the Potency was 1300 nM (active).
Turning to `COC(=O)c1ccccc1O[C@@H]1O[C@H](CO)[C@@H](O)[C@H](O)[C@H]1O[C@@H]1O[C@@H](C)[C@H](O)[C@@H](O)[C@H]1O`, the max response is 3.36%.
With `Cn1c(=O)n(-c2ccc(C(C)(C)C#N)cc2)c2c3cc(C#Cc4cccnc4)ccc3ncc21`, the Potency is 89.3 nM (active).
As for `C[C@@H]1O[C@@H](O[C@H]2[C@@H](OC(=O)[C@]34CCC(C)(C)CC3C3=CCC5[C@@]6(C)C[C@H](O)[C@H](O[C@@H]7O[C@H](C(=O)O)[C@@H](O)[C@H](O)[C@H]7O)[C@@](C)(C(=O)O)C6CC[C@@]5(C)[C@]3(C)CC4)OC[C@H](O)[C@@H]2O)[C@H](O)[C@H](O)[C@H]1O[C@@H]1OC[C@@H](O)[C@H](O)[C@H]1O` (stereo partly drawn), the max response is -1.89%.
For the molecule `CC1(C)CCC[C@]2(C)[C@H]3CC(=O)O[C@]3(C)CC[C@@H]12`, the max response is -37.4%.
